Test results taken from PubChem BioAssay (NCI).
Several values for one entry are separate records, joined by “and”; a condition that tells them apart may be missing. Equal entries are not always repeated. This is part of a sample that, as a whole, favours compounds with a hit. Of some 79,000 tested, about 15% had one in any assay. A structure can be active in one record and inactive in another. Activity calls are given as the source filed them. Rule as the data show it: active = growth inhibition above about 70%; inactive = the rest.

Assays:
[1] = NCI Yeast Anticancer Drug Screen. Data for the rad52 strain (AID 147);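 also: 0% = growth of vehicle-treated control cultures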; conditions: S. cerevisiae rad52 mutant growth inhibition, stronger effect = higher value
In short: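 Here a repair-compromised yeast strain receives each compound; its growth is then quantified and normalised to vehicle-only controls.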

[2] = NCI Yeast Anticancer Drug Screen. Data for the wt1 strain (AID 149);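 also: 0% = growth of vehicle-treated wt1 cultures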; conditions: S. cerevisiae wt1 strain (SPY 50644) growth inhibition, stronger effect = higher value
In short: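 Vehicle-normalised growth inhibition; strain wt1; compound exposure.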

[3] = NCI Yeast Anticancer Drug Screen. Data for the rad50EPP+ strain (AID 151);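 also: 0% = growth of vehicle-treated control cultures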; conditions: S. cerevisiae rad50 mutant strain, stronger effect = higher value
In short: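 Read-out is yeast growth inhibition relative to vehicle; cells used were the rad50EPP+ strain.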

[4] = NCI Yeast Anticancer Drug Screen. Data for the mgt1 strain (AID 153); conditions: S. cerevisiae mgt1 mutant growth inhibition, stronger effect = higher value
In short: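 Measured: inhibition of mgt1 yeast growth by compound, normalized to vehicle-treated cultures.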

[5] = NCI Yeast Anticancer Drug Screen. Data for the rad50 strain (AID 155);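 also: 0% = growth of vehicle-only cultures of the same strain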; conditions: S. cerevisiae rad50 strain growth inhibition, stronger effect = higher value
In short: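 A DNA repair-deficient yeast mutant serves as the test organism; compound-induced growth inhibition is calculated against vehicle-treated cells.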

[6] = NCI Yeast Anticancer Drug Screen. Data for the mec2-1 strain (AID 157); conditions: S. cerevisiae mec2-1 strain, stronger effect = higher value
In short: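 Using mec2-1 yeast: add compound, measure growth, express inhibition versus vehicle-treated cultures.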

[7] = NCI Yeast Anticancer Drug Screen. Data for the rad14 strain (AID 159);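 also: 0% = growth of vehicle-treated control cultures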; conditions: S. cerevisiae rad14 strain growth inhibition, stronger effect = higher value
In short: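 Vehicle-treated cultures served as the baseline for growth inhibition of a DNA repair-mutant yeast strain exposed to each compound.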

[8] = NCI Yeast Anticancer Drug Screen. Data for the sgs1 mgt1 strain (AID 161);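 also: 0% = growth of cultures given vehicle only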; conditions: S. cerevisiae sgs1 mgt1 strain, stronger effect = higher value
In short: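 Compounds are added to genetically altered yeast, and growth is compared with cultures given vehicle alone to give percent inhibition.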

[9] = NCI Yeast Anticancer Drug Screen. Data for the CLN2oe strain (AID 163);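 also: 0% = growth of vehicle-only control cultures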; conditions: S. cerevisiae CLN2oe strain, stronger effect = higher value
In short: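 Whole-cell yeast growth assay. A strain engineered for altered cell-cycle control received compound, and inhibition relative to vehicle-treated cultures was recorded.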

[10] = NCI Yeast Anticancer Drug Screen. Data for the cln2 rad14 strain (AID 165);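 also: 0% = growth equal to vehicle treated cultures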; conditions: S. cerevisiae cln2 rad14 strain, stronger effect = higher value
In short: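 Yeast strain cln2 rad14, bearing defects in cell cycle control and DNA repair, serves as the test system; values reflect growth inhibition compared with vehicle.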

[11] = NCI Yeast Anticancer Drug Screen. Data for the bub3 strain (AID 167); conditions: S. cerevisiae bub3 mutant strain, stronger effect = higher value
In short: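 Inhibition values come from growth of compound-treated mutant yeast normalised to vehicle-treated controls.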

[12] = NCI Yeast Anticancer Drug Screen. Data for the wt2 strain (AID 169);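 also: 0% = growth of vehicle-treated yeast cultures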; conditions: S. cerevisiae wt2 strain growth inhibition, stronger effect = higher value
In short: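 Treated yeast vs. vehicle-treated yeast: growth inhibition determined.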

[13] = NCI Yeast Anticancer Drug Screen. Data for the mlh1 strain (AID 171);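 also: 0% = growth of vehicle-treated control cultures of the same strain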; conditions: S. cerevisiae mlh1 strain growth inhibition, stronger effect = higher value
In short: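 A yeast strain with a defined genetic lesion serves as the test organism. Cultures receive compound or vehicle, and growth is measured.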

[14] = NCI Yeast Anticancer Drug Screen. Data for the mlh1 rad18 strain (AID 175); conditions: S. cerevisiae mlh1 rad18 strain growth inhibition, stronger effect = higher value
In short: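 Steps: expose repair-defective yeast to compound; measure growth; express inhibition against vehicle-treated controls.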

[15] = NCI Yeast Anticancer Drug Screen. Data for the rad18 strain (AID 177); conditions: S. cerevisiae rad18 mutant growth inhibition, stronger effect = higher value
In short: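 Measured value is growth inhibition of a yeast strain bearing a DNA repair alteration, referenced to vehicle-treated cells.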

[16] = at 5.0 µM (retest, dose inferred, filed as 0.5)
[17] = at 50.0 µM (retest, dose inferred, filed as 5.0)

Measured: growth inhibition

O=C(O)c1ccc(N2C(=O)C=CC2=O)cc1
active: [1]; at 100.0 µM 74% | [5]; at 100.0 µM 80% | [15]; at 100.0 µM 72%
inactive: [1]; at 1.2 µM 1% | [1]; at 3.7 µM 7% | [1]; at 11.0 µM 8% | [1]; at 33.0 µM 27% | [2]; at 1.2 µM -3% | [2]; at 3.7 µM -2% | [2]; at 11.0 µM 1% | [2]; at 33.0 µM 10% | [2]; at 100.0 µM 53% | [3]; at 1.2 µM 2% | [3]; at 3.7 µM 5% | [3]; at 11.0 µM 8% | [3]; at 33.0 µM 22% | [3]; at 100.0 µM 40% | [4]; at 1.2 µM 1% | [4]; at 3.7 µM 1% | [4]; at 11.0 µM 3% | [4]; at 33.0 µM 18% | [4]; at 100.0 µM 62% | [5]; at 1.2 µM 3% | [5]; at 3.7 µM 11% | [5]; [16] -8% and 7% | [5]; at 11.0 µM 14% | [5]; at 33.0 µM 33% | [5]; [17] 44% and 25% | [6]; at 1.2 µM -7% | [6]; at 3.7 µM -4% | [6]; [16] 5% and 7% | [6]; at 11.0 µM 0% | [6]; at 33.0 µM 21% | [6]; [17] 15% and 24% | [6]; at 50.0 µM 17.6% and 32.5% | [6]; at 100.0 µM 56% | [7]; at 1.2 µM -3% | [7]; at 3.7 µM -6% | [7]; at 11.0 µM 3% | [7]; at 33.0 µM 12% | [7]; at 100.0 µM 38% | [8]; [16] 9% and 8% | [8]; [17] 56% and 22% | [8]; at 50.0 µM 11.9% and 59.4% | [9]; at 1.2 µM 1% | [9]; at 3.7 µM 4% | [9]; at 11.0 µM 6% | [9]; at 33.0 µM 18% | [9]; at 100.0 µM 39% | [10]; [16] -35% and 5% | [10]; [17] -2% and 6% | [10]; at 50.0 µM 43.3% and 26.8% | [11]; at 1.2 µM -7% | [11]; at 3.7 µM -23% | [11]; [16] -13% and -1% | [11]; at 11.0 µM -3% | [11]; at 33.0 µM 4% | [11]; [17] 10% and -10% | [11]; at 50.0 µM -2.9% and -0.2% | [11]; at 100.0 µM 39% | [12]; at 1.2 µM -2% | [12]; at 3.7 µM -1% | [12]; at 11.0 µM 5% | [12]; at 33.0 µM 22% | [12]; at 100.0 µM 68% | [13]; at 1.2 µM -2% | [13]; at 3.7 µM 5% | [13]; at 11.0 µM 10% | [13]; at 33.0 µM 25% | [13]; at 100.0 µM 61% | [14]; [16] -6% and 4% | [14]; [17] 41% and 20% | [14]; at 50.0 µM 20.1% and 27.3% | [15]; at 1.2 µM 1% | [15]; at 3.7 µM 3% | [15]; at 11.0 µM 4% | [15]; at 33.0 µM 22%
30% (inactive) and 72.7% (active): [5]; at 50.0 µM

COc1ccc(/C=C/C(=O)c2ccccc2)cc1OC
67.5% (inactive) and 83.8% (active): [11]; at 50.0 µM
51.9% (inactive) and 80.3% (active): [8]; at 50.0 µM
54% (inactive) and 84% (active): [6]; at 50.0 µM
17.4% (inactive) and 76.2% (active): [14]; at 50.0 µM
6.55% (inactive) and 84.3% (active): [5]; at 50.0 µM
inactive: [1]; at 1.2 µM -42% | [1]; at 3.7 µM -42% | [1]; at 11.0 µM -30% | [1]; at 33.0 µM 19% | [2]; at 1.2 µM -2% | [2]; at 3.7 µM -15% | [2]; at 11.0 µM -2% | [2]; at 33.0 µM 28% | [3]; at 1.2 µM 16% | [3]; at 3.7 µM 11% | [3]; at 11.0 µM 28% | [3]; at 33.0 µM 27% | [4]; at 1.2 µM -3% | [4]; at 3.7 µM -30% | [4]; at 11.0 µM -24% | [4]; at 33.0 µM 55% | [5]; at 1.2 µM 12% | [5]; at 3.7 µM 1% | [5]; [16] 22% | [5]; at 11.0 µM -5% | [5]; at 33.0 µM 44% | [5]; [17] 48% | [6]; at 1.2 µM -6% | [6]; at 3.7 µM -12% | [6]; [16] -16% | [6]; at 11.0 µM -2% | [6]; at 33.0 µM 47% | [6]; [17] 59% | [7]; at 1.2 µM 3% | [7]; at 3.7 µM 5% | [7]; at 11.0 µM 14% | [7]; at 33.0 µM 46% | [8]; [16] 15% | [8]; [17] 54% | [9]; at 1.2 µM 12% | [9]; at 3.7 µM 3% | [9]; at 11.0 µM 19% | [9]; at 33.0 µM 37% | [10]; [16] 30% | [10]; [17] 34% | [10]; at 50.0 µM -16.2% and 58.3% | [11]; at 1.2 µM 4% | [11]; at 3.7 µM 14% | [11]; [16] 16% | [11]; at 11.0 µM -36% | [11]; at 33.0 µM 62% | [12]; at 1.2 µM -30% | [12]; at 3.7 µM -33% | [12]; at 11.0 µM -34% | [12]; at 33.0 µM 38% | [13]; at 1.2 µM 20% | [13]; at 3.7 µM 19% | [13]; at 11.0 µM 17% | [13]; at 33.0 µM 67% | [14]; [16] 3% | [15]; at 1.2 µM -12% | [15]; at 3.7 µM -20% | [15]; at 11.0 µM -8%
active: [1]; at 100.0 µM 95% | [2]; at 100.0 µM 92% | [3]; at 100.0 µM 75% | [4]; at 100.0 µM 96% | [5]; at 100.0 µM 96% | [6]; at 100.0 µM 95% | [7]; at 100.0 µM 92% | [9]; at 100.0 µM 97% | [11]; [17] 88% | [11]; at 100.0 µM 95% | [12]; at 100.0 µM 95% | [13]; at 100.0 µM 95% | [14]; [17] 79% | [15]; at 33.0 µM 72% | [15]; at 100.0 µM 95%
